Rows were chosen to be rich in hits. Some 18% of all compounds tested hit in one or more screens of this group.
LDHA inh – LDHA (human) enzyme inhibition. P00338. purified LDHA, NADH/diaphorase-resazurin fluorescence; stronger effect = lower value. activity change, % (values are at about 110 or 230 µM). actives 0.15% (n = 480,000). AID 1347041; in the data active means activity change below about -30%; inconclusive means mostly about -25% to -30%;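 further: plate controls were DMSO wells for no effect and wells without enzyme for full effect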
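LDH5 2 nM; NADH 0.06 mM, pyruvate 0.2 mM; 200 mM Tris pH 7.4, EDTA, Tween-20; 5 min RT. Detection: diaphorase 0.133 mg/mL + resazurin 37 µM, fluorescence ex540/em590 at 0 and 20 min; normalized to enzyme-free and DMSO wells.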
Gal4-VP16 FLuc – inhibits Gal4-VP16 luciferase reporter, ROR gamma counter-screen. Drosophila S2 Gal4-VP16 UAS-luciferase, luminescence, 20 h. Potency, µM (top dose mostly 53.6 µM), for the others: top-dose activity, negative = inhibition, actives largely listed as inhibitors. actives 3.5% (n = 310,000). AID 2546;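 further: Gal4-VP16 expression switched on by copper sulfate through the metallothionein promoter; potency means the concentration at half of the fitted maximal effect; nearly all actives have a fitted effect of over 50% in size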
RORgamma inh – ROR gamma (mouse) transcription inhibition; actives 5.4% (n = 310,000); Potency, µM (titrated, usually from 53.6 µM), for inactives: top-dose activity change, negative = inhibition, actives largely listed as inhibitors; Drosophila S2 Gal4-RORgamma UAS-luciferase reporter, 20 h; P51450; further: potency means the concentration at half of the fitted maximal effect; nearly all actives have a fitted effect of over 60% in size
Target sequence (P51450 whole entry, looked up, the tested form may be a part): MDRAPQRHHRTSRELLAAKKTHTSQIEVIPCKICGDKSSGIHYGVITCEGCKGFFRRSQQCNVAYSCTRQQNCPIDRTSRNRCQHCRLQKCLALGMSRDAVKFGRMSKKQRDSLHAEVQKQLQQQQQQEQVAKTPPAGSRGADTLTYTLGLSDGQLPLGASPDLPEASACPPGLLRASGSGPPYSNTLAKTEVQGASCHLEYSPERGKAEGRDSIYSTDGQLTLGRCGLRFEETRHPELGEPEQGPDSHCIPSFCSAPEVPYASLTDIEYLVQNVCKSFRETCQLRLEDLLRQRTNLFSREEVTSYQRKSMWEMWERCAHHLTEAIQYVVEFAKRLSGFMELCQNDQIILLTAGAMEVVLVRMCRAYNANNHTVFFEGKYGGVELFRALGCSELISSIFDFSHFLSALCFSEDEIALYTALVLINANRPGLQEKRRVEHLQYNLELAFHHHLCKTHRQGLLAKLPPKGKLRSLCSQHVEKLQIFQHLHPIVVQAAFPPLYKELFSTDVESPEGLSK
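Read-out: Photinus luciferase luminescence; inhibitors lower reporter signal. Insect Schneider cells with Gal4-ROR gamma fusion under metallothionein promoter, UAS reporter; 700 uM final copper sulfate induction, 20 hr, ambient temperature.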
IL-1B inflam inh – inflammasome signaling inhibition, IL-1 beta readout; AID 743279; THP-1 LPS/ATP IL-1B secretion, AlphaLISA, 16 h; stronger effect = lower value; actives 4.7% (n = 360,000); activity change, % at 57.5 µM; in the data active means activity change below about -50%; inconclusive means mostly about -30% to -49%
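THP-1 cells pretreated 1 hr with compounds (up to 57.5 uM final), then stimulated with LPS (250 ng/mL final) plus ATP (1.25 mM final); secreted IL-1B measured by AlphaLISA after 16 hr, decreased signal indicating inhibition.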
TDP1 cell CPT – growth inhibition of DT40 Tdp1-/-;hTDP1 cells with camptothecin (screen for TDP1 inhibitors) | Potency, µM (top dose mostly 46.2 µM), without a hit: top-dose activity change, negative = growth inhibition, actives largely listed as inhibitors | chicken DT40 Tdp1-/-;hTDP1 cells + 20 nM CPT, ATP luminescence, 48 h | actives 12% (n = 420,000) | AID 686979; further: potency means the concentration at half of the fitted maximal effect; nearly all actives have a fitted effect of over 55% in size
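Chicken DT40 Tdp1-/- cells complemented with human TDP1, 400 cells/well, exposed to compounds plus 20 nM camptothecin for at least 48 h at 37 C; viability read as ATP content by CellTiter-Glo luminescence.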
TDP1 cell noCPT – qHTS for Inhibitors of human tyrosyl-DNA phosphodiesterase 1 (TDP1): qHTS in cells in absence of CPT | Potency, µM (series often up to 46.2 µM), for inactives: at the highest dose activity change, negative = growth inhibition, hits mostly inhibitors | DT40 Tdp1-/- hTDP1 cells, no CPT, ATP luminescence, 48 h | actives 15% (n = 420,000); further: potency means the concentration at half of the fitted maximal effect; nearly all actives have a fitted effect of over 55% in size
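Luminescent ATP content (CellTiter-Glo) served as the growth readout. Knockout chicken DT40 cells expressing human TDP1 were exposed to compounds without camptothecin for a minimum 48 hr at 37 °C.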
* = called active by the depositor; ? = inconclusive; nt = not tested or not shown. Unless noted, the call rests on the fitted dose curve; in most records, active means well fitted curve in the direction sought with a large enough effect; inconclusive means small, poorly fitted or top-dose-only effect, or another doubt; inactive means no such curve, though single readings can be large; an effect the other way counts as inactive or inconclusive. Unless noted, on the % scale 0 is the no-effect control and ±100 the full control effect.

SMILES | LDHA inh | Gal4-VP16 FLuc | RORgamma inh | IL-1B inflam inh | TDP1 cell CPT | TDP1 cell noCPT
CC(NC(=O)NOCc1ccccc1)c1ccccn1 (configuration not stated) | 1 | nt | nt | nt | nt | nt
COC(=O)c1c(C)oc2ccc(N(C(=O)c3ccncc3)S(=O)(=O)c3ccc4ccccc4c3)cc12 | -9 | 3.5µM* | ? | 24 | 23µM* | 15µM*
CCOC(=O)C1=C(N)n2c(s/c(=C\c3cccnc3)c2=O)=C(C(=O)OCC)C1c1cccnc1 (configuration not stated) | nt | -2% | 1% | nt | nt | nt
COc1ccc(NC(=O)c2cc(S(=O)(=O)N3CCc4ccccc43)cn2C)c(OC)c1 | -9 | 2% | ? | -11 | ? | ?
Cc1cc(C(=O)OCC(=O)NC(c2ccccc2)c2ccccc2)c2ccccc2n1 | -1 | nt | nt | nt | nt | nt
C[C@H](CO)N1C[C@H](C)[C@H](CN(C)Cc2ccncc2)Oc2cc(-c3ccccc3F)ccc2S1(=O)=O | -1 | nt | nt | -29 | 15µM* | 23µM*
CC(SC1CCCC1)C(=O)Nc1cccc(C#N)c1 (configuration not stated) | -2 | nt | nt | nt | nt | nt
C=CCN1C(c2ccccc2)=CS/C1=C(/C#N)c1nnc(N2CCOCC2)n1-c1ccccc1 | -4 | -15% | -4% | -7 | 18µM* | 15µM*
CN(Cc1ccc(OC(F)F)cc1)C(=O)c1cccc(S(=O)(=O)N2CCN(c3ccccc3)CC2)c1 | -4 | nt | nt | -62* | 15µM* | 2.9µM*
CC/C(C)=N/NC(=O)C(c1ccccc1)c1ccccc1 | -5 | nt | nt | nt | nt | nt
CN(CC(=O)Nc1ccccc1Cl)C(=O)c1cccc(S(=O)(=O)N2CCN(Cc3ccccc3)CC2)c1 | 2 | nt | nt | -15 | 12µM* | 9.2µM*
Cc1cc2c(=O)n(CC(=O)N3CCN(c4ccc(F)cc4)CC3)cnc2s1 | 1 | -5% | 0% | -19 | -25% | ?
O=C(c1ccc([N+](=O)[O-])cc1)N1CCc2ccccc2C1 | -1 | -1% | 34% | -4 | -14% | -14%
Cc1ccc(Nc2nc(-c3sc(N)nc3C)cs2)cc1 | 6 | 1% | 6% | -20 | -76% | ?
Cc1nn(C)cc1NC(=O)CC12CC3CC(CC(C3)C1)C2 | 20 | -8% | 20% | 17 | ? | ?
Cc1ccc(-n2c(SCC(=O)N3CCCCC3)nc(O)c(Cc3ccccc3)c2=O)cc1 | -3 | -3% | 10% | 12 | ? | 12µM*
CC(Sc1nc2ccccc2[nH]1)C(=O)NC(N)=O (configuration not stated) | 4 | nt | nt | nt | nt | nt
Cc1ccsc1/C=C(\C#N)C(=O)NC1CC1 | 0 | nt | nt | nt | nt | nt
O=C(c1cc(-c2cccs2)nn1-c1ccccc1)N1CCN(S(=O)(=O)c2ccccc2)CC1 | -2 | nt | nt | -14 | ? | 18µM*
C=CC(=O)Oc1ccc(N2Cc3ccccc3C2=O)cc1 | -11 | nt | nt | 0 | 3.7µM* | 4.6µM*
COCCN(Cc1cc2cc3c(cc2nc1Cl)OCO3)C(=O)Nc1ccccc1OC | -6 | -7% | 6% | -26 | 16µM* | 23µM*
COc1ccc(NS(=O)(=O)c2cccc(C(=O)N3CCN(C/C=C/c4ccccc4)CC3)c2)cc1 | -2 | nt | nt | -3 | 23µM* | 16µM*
Nc1ncnc(Nc2ccc(Cl)c(Cl)c2)c1[N+](=O)[O-] | 3 | nt | nt | nt | nt | nt
CCC(C(=O)Nc1cccc(C#N)c1)n1c(=O)c(-c2ccccc2NC(C)=O)nc2ccccc21 (configuration not stated) | -6 | nt | nt | nt | 23µM* | 13µM*
CCCOc1cccc(C(=O)Nc2ccc(-c3nc4ccccc4o3)cc2)c1 | -8 | nt | nt | nt | ? | 13µM*
SMILES | LDHA inh | Gal4-VP16 FLuc | RORgamma inh | IL-1B inflam inh | TDP1 cell CPT | TDP1 cell noCPT
COc1cc2c(cc1OC)C1=CC3(C(=O)Nc4cc5c(cc43)OCCO5)C(C#N)=C(N)N1CC2 (configuration not stated) | 1 | nt | nt | nt | nt | nt
CC=Cc1cc2c(c(=O)o1)C(=O)C(O)C(C)O2 (configuration not stated) | -1 | nt | nt | -101* | 3.7µM* | 2.9µM*
Cc1nn(C)cc1B1OC(C)(C)C(C)(C)O1 | -1 | nt | nt | nt | nt | nt
Cc1ccc(NC(=O)NCc2cccnc2)cc1 | 0 | 26% | ? | -53* | 2% | 0%
O=C(CSc1cn(CC(=O)N2CCCC2)c2ccccc12)Nc1ccc(Cl)cc1 | -4 | nt | nt | nt | ? | ?
CCOC(=O)Cc1nnc(SC(C)C(=O)Nc2cccc(F)c2)n1C (configuration not stated) | 5 | nt | nt | nt | nt | nt
N#Cc1ccccc1NC(=O)CSC1=Nc2ccccc2C2CC=NN12 (configuration not stated) | -4 | ? | 11µM* | 25 | 15µM* | 23µM*
CCC(CC)C(=O)Nc1cccc(C(=O)Nc2ccc3c(c2)OCO3)c1 | 4 | 12% | 44% | -17 | 26µM* | ?
COc1cccc(NC(=O)C2CCN(S(=O)(=O)c3ccc4c(c3)CC(C)N4C(C)=O)CC2)c1 (configuration not stated) | -3 | ? | ? | 0 | 15µM* | ?
COc1ccc(OCc2nnc3sc(-c4ccccn4)nn23)cc1 | 9 | nt | nt | nt | nt | nt
CCC(C)Cn1c(/C=C/c2ccccc2)nc2ccccc21 (configuration not stated) | -1 | nt | nt | nt | 9.2µM* | 9.2µM*
Cc1ccccc1NS(=O)(=O)c1ccc2c(c1)c(=O)n(CC(=O)N1CCCCCC1)c(=O)n2C | 7 | nt | nt | nt | nt | nt
Fc1ccccc1N1CCN(c2ncnc3nc[nH]c23)CC1 | 1 | 4% | -5% | -2 | -10% | 2%
COc1ccccc1C(=O)Nc1nc2n(n1)C(c1ccc(F)cc1)C=C(c1ccc(Cl)cc1)N2 (configuration not stated) | -9 | nt | nt | nt | ? | ?
COc1ccc(/C=C/C(=O)Nc2ccccc2C)cc1S(=O)(=O)N1CCOCC1 | -5 | -1% | 21% | -24 | ? | -26%
CN(C[C@H](Cc1ccccc1)N(C[C@H](CC1CCCCC1)N(CCc1ccccc1)N=O)N=O)N=O | 3 | 1% | 0% | 11 | 26µM* | ?
COc1ccc(S(=O)(=O)NCc2ccncc2)cc1NC(=O)c1ccccc1 | -7 | nt | nt | 15 | 21µM* | 16µM*
Cc1ccc(-c2nnn(CC(=O)Nc3ccccc3N3CCOCC3)n2)cc1 | -3 | 0% | 18% | 16 | ? | ?
O=C(Nc1c2c(nn1-c1ccc(Cl)cc1)CS(=O)(=O)C2)c1ccc2c(c1)OCO2 | -1 | 3% | 26% | -3 | -8% | -3%
